Sampled rows, rich in hits. Any-hit rate of the full collection: about 4.2%.
RecA splice inh – Mtb RecA intein splicing inhibitors, primary screen, biochemical, fluorescence, HTS; 290,000 tested, 0.75% active; cell-free RecA intein splicing; Protein RecA (Mycobacterium tuberculosis (strain ATCC 25618 / H37Rv)), P9WHJ3; inhibition, % (concentration not given with the values); AID 2221, 2009; in the data active = inhibition above about 30%; inconclusive = no clear call, values can overlap the other calls
Target sequence (P9WHJ3 whole entry, looked up, canonical isoform): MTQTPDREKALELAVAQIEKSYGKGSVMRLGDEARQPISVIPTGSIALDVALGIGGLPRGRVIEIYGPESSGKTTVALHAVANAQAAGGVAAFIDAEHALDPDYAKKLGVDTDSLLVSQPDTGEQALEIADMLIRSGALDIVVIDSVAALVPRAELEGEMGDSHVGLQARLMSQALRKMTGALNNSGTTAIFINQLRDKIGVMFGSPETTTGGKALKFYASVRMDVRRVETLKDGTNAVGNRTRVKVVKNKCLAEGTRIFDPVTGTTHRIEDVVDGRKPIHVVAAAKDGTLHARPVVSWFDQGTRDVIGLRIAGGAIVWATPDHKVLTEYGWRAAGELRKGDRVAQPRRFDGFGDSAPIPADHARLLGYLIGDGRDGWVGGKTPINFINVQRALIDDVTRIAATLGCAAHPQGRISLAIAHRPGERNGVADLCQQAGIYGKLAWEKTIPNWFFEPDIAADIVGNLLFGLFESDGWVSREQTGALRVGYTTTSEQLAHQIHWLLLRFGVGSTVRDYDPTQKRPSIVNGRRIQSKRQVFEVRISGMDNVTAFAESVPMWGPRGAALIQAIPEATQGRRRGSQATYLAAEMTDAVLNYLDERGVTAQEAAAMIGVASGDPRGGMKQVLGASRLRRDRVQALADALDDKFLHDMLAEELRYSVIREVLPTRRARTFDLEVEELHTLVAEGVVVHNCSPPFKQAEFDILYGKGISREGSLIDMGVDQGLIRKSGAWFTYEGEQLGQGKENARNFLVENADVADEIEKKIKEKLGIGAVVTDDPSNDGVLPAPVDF
GDH-TPI counter – GDH-TPI coupling enzyme inhibitors, primary screen, artefact control for M. tuberculosis FBA inhibitor project, biochemical, absorbance, full deck; GDH-TPI coupled enzyme counterscreen, NADH absorbance; inhibition, % at 4.8 µM; 360,000 tested, 1.2% active; AID 588335, 2011
FBA Mtb inh – Mtb FBA enzyme inhibitors, primary screen, biochemical, fluorescence, strain H37Rv. 360,000 tested, 2.3% active. Fructose-bisphosphate aldolase (Mycobacterium tuberculosis (strain ATCC 25618 / H37Rv)), …. purified M. tuberculosis FBA, fluorescence read-out. inhibition, % at 1 µM. AID 588726, 2011; in the data active = inhibition above about 27%
CCHFV vOTU inh – CCHFV vOTU protease inhibitors, primary screen, biochemical, Pep-AMC substrate, fluorescence. Crimean-Congo hemorrhagic fever virus L polyprotein viral ovarian tumor (vOTU) protease …. inhibition, % at 11.5 µM. 370,000 tested, 0.55% active. AID 651958, 2012
GFP chromophore – counter-screen: blocks GFP chromophore formation, dose response, counter-screen, biochemical, fluorescence, homogeneous | shares compounds with RecA splice inh | cell-free GFP chromophore formation | EC50, µM | 2,100 tested, 83% active | AID 434968, 2010; call rule not given here
Of the large screens only hits and unclear results are named; the others gave an inactive call (follow-up assays come after a bar, where shown). Rule as the data show it, unless noted: active = inhibition above about 30%; inactive = the rest.

O=C1c2ccccc2-c2onc3ccc(Oc4ccccc4)c1c23	RecA splice inh 86 | GFP chromophore 0.81
COC(=O)[C@]12C[C@H](CC(=O)N3CCCC3)C(=O)N(Cc3ccc(Cl)cc3Cl)C1=C[C@H](C(C)(C)C)O[C@@H]2C	none (no result: RecA splice inh, GDH-TPI counter, FBA Mtb inh)
CC(=O)n1cc(N(C(=O)CCl)c2ccc(C)cc2)c2ccccc21	RecA splice inh 91 | GFP chromophore 1.7
O=C(NC1CCCCN(Cc2cccc(C(F)(F)F)c2)C1=O)C1C2CC3CC(C2)CC1C3 (centres undefined)	none (no result: RecA splice inh, GDH-TPI counter, FBA Mtb inh)
Cc1[nH]c2ccccc2c1CCNC(=O)c1ccc2c(c1[N+](=O)[O-])C(=O)c1ccccc1C2=O	RecA splice inh 84 | GFP chromophore 31
CC(C)(C)c1ccc(/C=C(\c2nc3ccccc3[nH]2)S(=O)(=O)c2ccccc2)cc1	RecA splice inh 82 (no result: CCHFV vOTU inh) | GFP chromophore 6.6
O=C(c1ccc2c(c1)OCO2)C1CCCN(Cc2ccc(OC(F)F)cc2)C1 (centres undefined)	none
Cc1ccc2c(COC(=O)CC3Sc4ccccc4NC3=O)cc(=O)oc2c1C (centres undefined)	none
Oc1[nH]c2ccccc2c1N=NC(=S)N1CCOCC1	RecA splice inh 67 (no result: CCHFV vOTU inh) | GFP chromophore inactive
Cc1ccc(NC(=O)C(CC(C)C)NC(N)=O)cc1 (centres undefined)	RecA splice inh 33 | GFP chromophore inactive
CCCCCCCCCCCCCCCC[N+](C)(C)C	RecA splice inh 36 | GFP chromophore 23
Cc1ccc2c(c1)-c1c(ssc1=S)C(C)(C)N2C(=O)CSc1nncn1C	RecA splice inh 47 | GFP chromophore 13
c1ccc(Nc2cccc(Nc3ccccc3)n2)cc1	none
CCOC(=O)/C=c1\s/c(=C(\C#N)C(N)=O)n(-c2ccccc2)c1=O	RecA splice inh 49 | GFP chromophore 24
OC[C@@H]1CN(Cc2ccc(F)cc2)C[C@H](n2cnc3c(NCc4ccc(F)cc4)ncnc32)O1	none (no result: RecA splice inh)
CCS(=O)(=O)Nc1ccc2c(c1)C(=O)N(C)[C@@H]1CC[C@H](CC(=O)OC)O[C@H]1CO2	none (no result: RecA splice inh, GDH-TPI counter, FBA Mtb inh)
CC(C)(O)C#Cc1ccc(CNC[C@H]2O[C@@H](n3cnc4c(N)ncnc43)[C@H](O)[C@@H]2O)s1	none (no result: RecA splice inh)
O=C(CSc1n[nH]c(-c2ccc(S(=O)(=O)NC3CCCCC3)cc2)n1)N1CCCC1	FBA Mtb inh 125.4
CCN(Cc1cc(=O)oc2cc(C)ccc12)c1ccccc1	none
C=CCc1ccc(OC)c(OC)c1	none
CN1CCN(C2=C(Cl)C(=O)C(c3cnc(N4CCCCC4)s3)=C(Cl)C2=O)CC1	RecA splice inh 83 (no result: CCHFV vOTU inh) | GFP chromophore 3.7
N=c1c2c(ncn1Cc1ccco1)Oc1ccc3ccccc3c1C2c1ccccc1 (centres undefined)	RecA splice inh 30 | GFP chromophore 33
O=C(Cn1cnc2c(NCc3ccccc3)ncnc21)NCCCN1CCCC1=O	none (no result: RecA splice inh)
CCOc1ccc(NC(=O)C(c2ccccn2)N(C(=O)CCl)c2ccc(F)cc2)cc1 (centres undefined)	RecA splice inh 66 (no result: CCHFV vOTU inh) | GFP chromophore 15
Cc1cc(C(=O)N/N=C/c2c[nH]c3ccccc23)c(C)o1	none
C[C@@H]1CN([C@@H](C)CO)C(=O)CCCn2cc(nn2)CO[C@H]1CN(C)C(=O)c1ccc(N2CCN(C)CC2)cc1	none (no result: RecA splice inh, GDH-TPI counter, FBA Mtb inh)
N=C(N)SCc1cn(-c2ccccc2)nc1-c1ccc(Br)cc1	RecA splice inh 40 | GFP chromophore 20
Cc1ccc2c(c1)-c1c(cnn1CC(=O)NCCc1ccc(O)cc1)CO2	none (no result: RecA splice inh, GDH-TPI counter, FBA Mtb inh)
CC(=O)c1ccc(NC(=O)NC2CCCCN(Cc3ccc(Cl)cc3)C2=O)cc1 (centres undefined)	none (no result: RecA splice inh, GDH-TPI counter, FBA Mtb inh)
OCCN1CCN(CCCN2c3ccccc3Sc3ccc(C(F)(F)F)cc32)CC1	none
O=C(Cc1ccccc1Cl)NC1(O)C(=O)c2ccccc2C1=O	RecA splice inh 51 | GFP chromophore 12
COc1ccc(-c2csc(NC(=O)c3cc(C)on3)c2C#N)cc1OC	GDH-TPI counter 38
COC(=O)C[C@H]1CC[C@@H]2[C@H](COc3ccc(NC(=O)c4cccc(Cl)c4)cc3C(=O)N2C)O1	none (no result: RecA splice inh, GDH-TPI counter, FBA Mtb inh)
COc1ccc(C2=NN(c3ccccc3)C(=O)/C2=C\c2ccc(O)c(OC)c2)cc1	RecA splice inh 93 | GFP chromophore 2.6
O=C(CCc1nc2ccccc2c(=O)[nH]1)N1CCCc2ccccc21	none (no result: RecA splice inh)
Cc1[nH]n(-c2ccccc2)c(=O)c1/C=N\NC(=O)C1COc2ccccc2O1 (centres undefined)	RecA splice inh 38 | GFP chromophore inactive
CCOCCCNC(=O)c1cn2c3c(ccc(Cl)c3c1=O)OC(C)C2 (centres undefined)	none
Cc1ccc(/C=N/n2c(C)nnc2C)o1	none
Oc1cc(O)c2c(c1)O[C@H](c1ccc(O)c(O)c1)[C@H](O)C2	RecA splice inh 36 | GFP chromophore inactive
CC(Nc1nc(-c2cccc(Br)c2)cs1)c1nc2cc(Cl)c(N3CCCCC3)cc2n1CCOCCO (centres undefined)	none
C=CCN(Cc1ccc2c(c1)OCO2)C(C#Cc1ccccc1)c1ccccc1C(F)(F)F (centres undefined)	none (no result: RecA splice inh, GDH-TPI counter, FBA Mtb inh)
CCCCCCCCCCCCCCCC[N+](C)(C)CC	RecA splice inh 44 | GFP chromophore 17
O=C(Cn1cncn1)N/N=C/c1cc([N+](=O)[O-])ccc1O	none
Cc1ccccc1Nc1cc2ccccc2c(=O)[nH]1	RecA splice inh 71 (no result: CCHFV vOTU inh) | GFP chromophore inconclusive
O=c1[nH]c(-[n+]2ccccc2)c(/C=N/N=C(\[O-])c2ccccc2)s1	GDH-TPI counter 57.0
COC(=O)c1sc(NC(=O)c2ccc([N+](=O)[O-])o2)c(C#N)c1C	GDH-TPI counter 32
CCOC(=O)CC1=NN(c2ccccc2)C(=O)/C1=C\c1ccc(N(C)C)cc1	none
COC(=O)c1ccccc1NC(=O)C(C)n1nc(C)c2c(C)n(-c3ccccc3)nc2c1=O (centres undefined)	RecA splice inh 97 | GFP chromophore inactive
O=C(COC(=O)c1cnccn1)NC1CCCc2ccccc21 (centres undefined)	none (no result: RecA splice inh)
O=C1C(=O)c2ccccc2C([O-])=C1[n+]1ccccc1	RecA splice inh 84 | GFP chromophore 6.9
COC(=O)[C@]12C[C@H](CC(=O)NCc3ccc(C)o3)C(=O)N(Cc3cccc4ccccc34)C1=C[C@H](C(C)C)O[C@@H]2C1CC1	none (no result: RecA splice inh, GDH-TPI counter, FBA Mtb inh)
COC(=O)[C@]12CCCCC=C1N(Cc1ccco1)C(=O)[C@H](CC(=O)N1CCC(c3ccccc3)CC1)C2	none (no result: RecA splice inh, GDH-TPI counter, FBA Mtb inh)
Cc1cc(OCCOCCNCc2ccccc2)ccc1C(C)C	none (no result: RecA splice inh)
CC1CC(NC(=O)c2cnc3n(c2=O)CCS3)CC(C)(C)C1 (centres undefined)	none
CC(COc1cccc(F)c1)CN1CCC(C(O)(c2ccccc2)c2ccccc2)CC1 (centres undefined)	none (no result: RecA splice inh, GDH-TPI counter, FBA Mtb inh)
CCOC(=O)/C=c1\s/c(=C(\C#N)C(=O)NC)n(-c2ccccc2)c1=O	none
Cc1ccc2c(c1)Oc1ccc([N+](=O)[O-])cc1C(=O)N2	none
